Source: PubChem BioAssay (The Scripps Research Institute Molecular Screening Center)
DAX1 inh-1: inhibitors of human orphan nuclear receptor DAX1 (NR0B1); P51843; HEK293 Gal4-DAX1 luciferase reporter, luminescence; inhibition, % at 6.75 µM; actives 0.99% (n = 340,000);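 active = inhibition above the mean over all tested compounds plus 3 SD, cut at about 4.2% in these data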;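 note: 0% = DAX1-transfected cells with DMSO and 100% = empty-vector control cells with DMSO; inhibition shows as a rise in luminescence from relieved DAX1 repression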
Target sequence (P51843 207-470 limits assumed): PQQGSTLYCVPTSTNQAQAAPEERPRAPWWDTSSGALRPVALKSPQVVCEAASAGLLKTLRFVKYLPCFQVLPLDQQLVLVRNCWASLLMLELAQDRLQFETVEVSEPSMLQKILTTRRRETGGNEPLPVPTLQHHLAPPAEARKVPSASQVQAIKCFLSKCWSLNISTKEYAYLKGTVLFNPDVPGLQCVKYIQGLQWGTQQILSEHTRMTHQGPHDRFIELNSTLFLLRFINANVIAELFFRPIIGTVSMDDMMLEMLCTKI
AHR act: activators of human aryl hydrocarbon receptor. P35869. AHR-responsive luciferase reporter cells, luminescence. actives 2.5% (n = 320,000). activation, % at 5 µM; in the data active = activation above about 47%;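 note: 0% = vehicle wells and 100% = reference agonist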
hcDAF-12 act: activators of H. contortus DAF-12 nuclear receptor. HEK293 hcDAF-12 lit1-tk-luc reporter, luminescence; 0% DMSO, 100% Δ7-dafachronic acid. actives 1.4% (n = 370,000). activation, % at 6.8 µM;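 active = activation above the mean of all tested compounds plus 3 SD, cut at about 5.5% in these data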;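 note: 100% = response to 3 µM Δ7-dafachronic acid high control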
ssDAF-12 act: activates DAF-12 receptor from parasite S. stercoralis. HEK293 ssDAF-12/GRIP1 lit1-tk-luc reporter, luminescence; % of 3 µM dafachronic acid response. activation, % at 6.8 µM. actives 1% (n = 370,000);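 active = activation above the mean over all tested compounds plus 3 SD, cut at about 0.9% in these data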;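 note: 0% = DMSO-only wells and 100% = 3 µM delta7-dafachronic acid wells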
hgDAF12 agonist: hgDAF-12 agonism, primary luciferase screen. HEK293 GAL4-hgDAF12 UAS-luciferase reporter, agonist luminescence; normalized to butyrate control. activation, % at 6.8 µM. actives 1.8% (n = 370,000). AID 687014;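 active = activation above a cutoff set at the mean of all screened compounds plus 3 SD, cut at about 10% in these data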;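 note: 0% = DMSO wells and 100% = sodium butyrate wells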
DAX1 inh-2: DAX1 (NR0B1) inhibition, primary screen; HEK293T StAR-luciferase reporter, SF-1/DAX-1 repression relief; inhibition, % at 6.8 µM; AID 652010; actives 1.1% (n = 370,000);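 active = inhibition above the mean over all tested compounds plus 3 SD, cut at about 3.6% in these data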;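 note: 0% = DAX-1 cells with DMSO and 100% = cells lacking DAX-1 with DMSO; higher inhibition means more luminescence from relief of DAX-1 repression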
LXR ag: LXR-beta agonism as hcDAF-12 counter-screen; 3,400 tested, under 10 active; shares compounds with hcDAF-12 act; AID 743027; activation, % at 6.8 µM; HEK293 Gal4-LXR tk-luc reporter, luminescence, 24 h; normalized: DMSO 0%, positive control 100%;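 active = mean percent activation of the reporter above a cutoff set as the average over tested compounds plus their standard deviation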
Target sequence (P55055 whole entry, looked up, the tested form may be a part): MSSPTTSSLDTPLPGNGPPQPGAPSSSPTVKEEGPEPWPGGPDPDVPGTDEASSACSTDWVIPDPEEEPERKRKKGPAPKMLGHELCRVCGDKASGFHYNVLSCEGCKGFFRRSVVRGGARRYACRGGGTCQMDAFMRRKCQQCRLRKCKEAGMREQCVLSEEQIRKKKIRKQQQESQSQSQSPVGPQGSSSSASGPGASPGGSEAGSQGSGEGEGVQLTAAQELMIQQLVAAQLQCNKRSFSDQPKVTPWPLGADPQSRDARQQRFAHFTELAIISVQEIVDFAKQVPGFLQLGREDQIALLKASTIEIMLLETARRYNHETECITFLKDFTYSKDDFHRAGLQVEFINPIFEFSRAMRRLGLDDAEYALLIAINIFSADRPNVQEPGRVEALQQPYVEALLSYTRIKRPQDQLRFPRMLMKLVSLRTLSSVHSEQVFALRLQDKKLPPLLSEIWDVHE
hcDAF12 ag: hcDAF-12 agonism, confirmation assay; actives 61% (n = 3,400); activation, % at 6.8 µM; AID 743032; HEK293 hcDAF-12 lit1-tk-luc reporter, luminescence; % of Δ7-dafachronic acid response; shares compounds with hcDAF-12 act;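 active = mean activation across triplicate tests above the threshold derived from the earlier primary screen, cut at about 5.5% in these data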;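 note: 0% = DMSO only wells and 100% = 3 µM Δ7-dafachronic acid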
hgDAF12 conf: hgDAF-12 agonism, confirmation assay | activation, % at 6.8 µM | actives 80% (n = 3,300) | AID 743050 | HEK293 GAL4-hgDAF12 luciferase reporter, agonist mode; percent of butyrate response | shares compounds with hgDAF12 agonist;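 active = mean activation over triplicate wells above the hit cutoff derived from the earlier primary screen, cut at about 11% in these data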;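 note: 0% = DMSO low control and 100% = 2 mM sodium butyrate high control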
LXRb DAF12 ctr: activates human LXR-beta, counter-screen for DAF-12 agonists. activation, % at 6.8 µM. AID 743051. HEK293 Gal4-LXR luciferase reporter, 24 h. 3,300 tested, under 10 active. shares compounds with hgDAF12 agonist;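 active = mean activation of the triplicate above a set limit carried over from the primary screen, none filed active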
An asterisk follows results filed as active; . = not tested or not shown. This is a sample that favours compounds with a hit; in the whole collection about 5.7% have one here.

SMILES	DAX1 inh-1	AHR act	hcDAF-12 act	ssDAF-12 act	hgDAF12 agonist	DAX1 inh-2	LXR ag	hcDAF12 ag	hgDAF12 conf	LXRb DAF12 ctr
Cc1cccc(Nc2n[nH]c(C)c2[N+](=O)[O-])c1	2.3	59.2*	6.8*	-0.2	14.4*	3.7*	1.1	5.8*	13.7*	0.7
Cc1ccc(C(=O)Nc2cc3c(cc2Cl)OCCCO3)cc1	2.5	-2.8	3.6	0.8	16.7*	1.9	.	.	12.9*	0.5
CCOC(=O)/C(=N\Nc1ncnc2ccccc12)c1ccc(OC)cc1	0.8	32.0	16.8*	2.4*	18.3*	2.5	1.6	11.5*	17.3*	1.0
COc1ccc(-c2cc(=O)c3ccccc3o2)cc1	8.4*	24.4	9.0*	-0.2	19.9*	3.5	1.2	8.2*	14.8*	0.7
O=C(Nc1ccon1)c1ccc(OC2CCCC2)cc1	0.1	5.5	7.2*	0.4	14.4*	4.5*	1.1	4.6	14.4*	0.7
Cc1ccc(/C=C/c2ccc3cccc(O)c3n2)s1	3.6	36.0	8.9*	1.5*	17.5*	1.5	1.4	14.9*	16.1*	0.9
Cc1ccc(C2=N/C(=C\c3cccnc3)C(=O)O2)cc1	-0.9	-0.9	1.8	-0.4	1.5	0.6	.	.	.	.
CCc1ccc(-c2cc(C(=O)N/N=C/c3ccccn3)[nH]n2)cc1	4.5*	40.8	3.9	0.3	18.1*	2.2	.	.	3.3	0.1
O=C(Nc1ncccc1O)c1ccc(Oc2ccccc2)cc1	1.4	0.4	6.8*	0.2	19.2*	3.8*	1.1	5.8*	26.1*	0.5
c1ccc(Nc2nc3ccccc3o2)cc1	1.9	28.4	8.1*	0.9*	14.2*	3.2	1.4	8.3*	21.4*	0.9
CCOC(=O)N1CCN(C(=O)C[C@@H]2C[C@@]3(C(=O)OCC)CCC=C3N(CCC3=CCCCC3)C2=O)CC1	.	.	-1.0	-1.2	-2.2	1.4	.	.	.	.
O=C(O)c1ccccc1C(=O)Nc1ccccc1NC(=O)c1ccccc1C(=O)O	.	13.8	7.0*	0.2	15.4*	2.6	-0.1	0.2	12.7*	0.5
COc1ccc(C(=O)Nc2ccccc2C(=O)NCCN2CCOCC2)cc1	0.2	1.2	-1.4	-1.3	2.0	0.0	.	.	.	.
CN(C)C=Nc1ccc2nc3c(cc2c1)[nH]c1ccccc13	1.3	70.9*	17.8*	1.9*	17.5*	2.3	1.5	13.3*	19.0*	0.8
CCOc1ccc(-c2cc(C(=O)NN=C3CCN(C)CC3)[nH]n2)cc1	0.1	20.1	6.0*	1.1*	13.3*	3.2	.	.	3.1	0.0
CCOC(=O)C1=C(c2ccccc2)N=c2s/c(=C\c3cccc(O)c3)c(=O)n2C1c1cccs1 (configuration not stated)	-1.6	-5.0	-3.5	-1.2	-3.6	-1.9	.	.	.	.
Cc1nc2c(ccc3nc(NC(=O)C4CC4)sc32)s1	1.5	40.5	4.2	-0.9	14.8*	-0.1	.	.	12.3*	0.5
Cc1cccc(C)c1NC(=O)CN(C)C(=O)CCC(=O)N1CCOCC1	-1.1	-2.4	-0.5	-1.7	2.2	-0.1	.	.	.	.
CC1(C)CC(/C=C/c2ccccc2)=Nc2ccccc2N1	6.0*	13.2	7.6*	1.8*	19.1*	1.7	0.0	1.6	9.9	0.3
Cc1csc(NC(=S)NC(=O)c2ccccc2)n1	2.9	0.6	4.8	0.2	15.7*	1.4	.	.	15.5*	0.6
CC(C)CC(=O)Nc1nnc(SCC(=O)Nc2ccc(F)cc2)s1	0.6	0.9	0.0	-1.0	-2.7	0.7	.	.	.	.
CN1CCSc2ccc(C(=O)Nc3cc(F)ccc3F)cc21	9.5*	31.2	7.2*	1.1*	19.7*	4.3*	1.5	4.0	17.9*	0.9
CCOc1cccc(CN2CCCC(CCC(=O)NCc3ccccc3F)C2)c1O (configuration not stated)	0.4	3.2	-1.7	-1.2	-0.4	0.6	.	.	.	.
c1ccc(-c2csc(Nc3cccnc3)n2)cc1	1.2	31.2	8.1*	1.5*	20.6*	-0.8	0.5	7.9*	14.2*	0.5
COc1ccc(/C=C2\SC(=O)N(CCC(=O)N(C)C3CCS(=O)(=O)C3)C2=O)cc1 (configuration not stated)	0.4	0.1	-0.7	-0.7	-0.8	0.2	.	.	.	.
SMILES	DAX1 inh-1	AHR act	hcDAF-12 act	ssDAF-12 act	hgDAF12 agonist	DAX1 inh-2	LXR ag	hcDAF12 ag	hgDAF12 conf	LXRb DAF12 ctr
COc1ccc(OC)c(NC(=O)CSc2n[nH]c(-c3cccnc3)n2)c1	-0.4	0.3	-0.4	-1.3	0.1	-0.3	.	.	.	.
Nc1ccccc1C(=O)N/N=C1\C2CN3CCN(C2)CC1(c1ccccc1)C3	5.0*	34.1	12.2*	0.3	13.8*	3.2	-0.2	0.1	1.6	0.1
Cc1[nH]c2ccccc2c1-c1csc(NC(=O)CSCC(=O)O)n1	1.2	17.9	-1.3	-1.4	1.3	0.5	.	.	.	.
O=C1c2oc3ccccc3c(=O)c2C(c2cccc(Br)c2)N1Cc1ccco1 (configuration not stated)	-0.4	10.8	0.2	-0.2	3.3	0.3	.	.	.	.
COc1ccc(S(=O)(=O)N2CCCCC2C(=O)O)cc1 (configuration not stated)	0.4	-1.2	0.1	-1.7	-2.6	-0.3	.	.	.	.
Cc1ccc2cc(/C=N/NC(=O)c3ccc(F)cc3)c(Cl)nc2c1	0.7	11.9	0.6	-2.1	-1.4	-1.1	.	.	.	.
Clc1ccc(-c2nsc(N3CCOCC3)n2)c(Cl)c1	1.3	2.0	8.6*	0.7	16.1*	1.8	1.0	2.6	15.9*	0.7
O=C(Nc1ccccc1Cl)NN1CCCCCC1	0.0	.	0.9	-0.6	2.3	0.0	.	.	.	.
O=C(Nc1ccc2ccccc2c1)c1onc2c1CCCC2	1.4	0.1	11.6*	1.4*	13.9*	3.3	1.8	6.4*	21.2*	1.1
O=C(NNC1=NCCCCC1)Nc1cccc(Cl)c1	1.2	.	4.9	-0.4	18.5*	1.5	.	.	18.4*	0.4
COc1ccc(C(=O)c2coc3ccc(OC(C)=O)cc23)cc1	-1.2	-1.3	7.3*	0.2	13.9*	2.4	1.7	8.1*	23.4*	1.2
Fc1ccccc1Nc1nc2ccccc2o1	1.7	4.8	8.2*	0.8	16.2*	3.1	1.8	9.0*	19.1*	0.8
